Binding signal data for 40 sequences are collected here from article PMC9838217, “Structure of SALL4 zinc finger domain reveals link between AT-rich DNA binding and Okihiro syndrome”.

Substitutions are numbered along the chain they refer to.

In one test the target is T1, SALL4 ZFC4 WT (HT-SELEX) (Mus musculus, UniProt Q8BX22 870-940).
T1 sequence: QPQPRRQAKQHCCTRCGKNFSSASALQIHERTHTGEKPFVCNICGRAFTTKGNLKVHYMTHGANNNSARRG
The test can be described thus: HT-SELEX; high values mean tight binding. The note with it: protein: recombinant; vector His6-GST; dsDNA, one strand shown. The gist of the method: (§1)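 Residues 870–940 of mouse SALL4, forming zinc finger cluster 4, were expressed recombinantly, purified, and 1 µg was incubated with library DNA (1.5 µg first cycle, 200 ng later) in 100 µl of 10 mM Tris–HCl pH 7.5, 50 mM NaCl, poly(dI-dC) and DTT for 10 min at room temperature. Washed Ni2+ bead-captured complexes were PCR-amplified and reselected for up to 6 cycles in triplicate, and the products were sequenced on MiSeq and scanned for 6-mers. Binding signal is the fold change in each canonical k-mer's read fraction compared with the initial random library.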
For AAACTT, the binding signal was found to be 1.81 ± 0.119 fold-change vs cycle 0.
The same measure, in the same setting: the figure for ATTTAG is 1.79 ± 0.0993 fold-change vs cycle 0.
The same measure, in the same setting: the figure for CCACGA is 0.33 ± 0.0384 fold-change vs cycle 0; for GAGTAC it is 0.903 ± 0.0224 fold-change vs cycle 0; for CCTGAC it is 0.451 ± 0.0407 fold-change vs cycle 0.
Same read-out and setting: the figure for AAATTT is 2.66 ± 0.248 fold-change vs cycle 0; for AATTCG it is 0.945 ± 0.024 fold-change vs cycle 0.
On to CGTCCA, for which the binding signal amounted to 0.318 ± 0.0103 fold-change vs cycle 0.
Same read-out and setting: the figure for TATCCA is 1.41 ± 0.0597 fold-change vs cycle 0; for CCAGTC it is 0.437 ± 0.0378 fold-change vs cycle 0; for AGTACA it is 1.29 ± 0.0355 fold-change vs cycle 0.
On to CTACAG, for which the binding signal came out at 0.79 ± 0.0207 fold-change vs cycle 0.
In the case of CCGTCA, the binding signal turned out to be 0.358 ± 0.0271 fold-change vs cycle 0.
For AGCGAT, the binding signal came out at 0.553 ± 0.0342 fold-change vs cycle 0.
For AAAAAA, the binding signal was 2.68 ± 0.235 fold-change vs cycle 0.
Same read-out and setting: the figure for ACTTGC is 0.656 ± 0.0276 fold-change vs cycle 0.
Same read-out and setting: the figure for GACACA is 0.629 ± 0.04 fold-change vs cycle 0.
On the same count and under the same terms, the figure for GATCCC is 0.519 ± 0.025 fold-change vs cycle 0; for ATTGGG it is 0.725 ± 0.0369 fold-change vs cycle 0.
Turning to ACCTCT, the binding signal was 0.859 ± 0.0231 fold-change vs cycle 0.
CGGTCA: the binding signal came to 0.331 ± 0.0331 fold-change vs cycle 0.
As to GGGTTA, the binding signal was found to be 0.864 ± 0.0423 fold-change vs cycle 0.
Same read-out and setting: the figure for ACGGTC is 0.362 ± 0.0473 fold-change vs cycle 0; for GCTAGA it is 0.636 ± 0.0274 fold-change vs cycle 0.
On the same count and under the same terms, the figure for AAAAGC is 0.816 ± 0.0288 fold-change vs cycle 0; for ACCTCA it is 0.854 ± 0.0441 fold-change vs cycle 0; for ATCGAT it is 1.23 ± 0.075 fold-change vs cycle 0.
On the same count and under the same terms, the figure for GAATAC is 1.29 ± 0.026 fold-change vs cycle 0.
On to ATTCCC, for which the binding signal was 0.877 ± 0.0328 fold-change vs cycle 0.
As to AAAGCC, the binding signal was determined as 0.465 ± 0.0355 fold-change vs cycle 0.
Still for that read-out and setting: the figure for GCCTAC is 0.304 ± 0.0224 fold-change vs cycle 0; for CCTCAA it is 0.759 ± 0.0289 fold-change vs cycle 0.
Same read-out and setting: the figure for AGTATG is 1.43 ± 0.0699 fold-change vs cycle 0; for CTCCAG it is 0.482 ± 0.0297 fold-change vs cycle 0.
Same read-out and setting: the figure for CTATAA is 2.19 ± 0.104 fold-change vs cycle 0.
For AACGTG, the binding signal was 0.697 ± 0.0529 fold-change vs cycle 0.
On the same count and under the same terms, the figure for CTTGTA is 1.27 ± 0.0539 fold-change vs cycle 0; for TATATA it is 5.68 ± 0.781 fold-change vs cycle 0; for CAACCG it is 0.334 ± 0.0164 fold-change vs cycle 0.
Same read-out and setting: the figure for AGCGAA is 0.492 ± 0.0304 fold-change vs cycle 0.

A further test concerns the target T2, SALL4 ZFC4 R900W (HT-SELEX) (Mus musculus, UniProt Q8BX22 870-940, R900W).
T2 sequence: T1 sequence with R31W
Nature of the test: HT-SELEX; high values mean tight binding. The note with it: protein: recombinant; vector His6-GST; dsDNA, one strand shown. An outline of the steps:
as §1
For AAACTT, the binding signal worked out at 1.89 ± 0.128 fold-change vs cycle 0.
Still for that read-out and setting: the figure for ATTTAG is 1.83 ± 0.0928 fold-change vs cycle 0; for CCACGA it is 0.407 ± 0.011 fold-change vs cycle 0; for GAGTAC it is 0.992 ± 0.045 fold-change vs cycle 0.
The same measure, in the same setting: the figure for CCTGAC is 0.547 ± 0.0213 fold-change vs cycle 0.
On the same count and under the same terms, the figure for AAATTT is 2.17 ± 0.141 fold-change vs cycle 0; for AATTCG it is 1.008 ± 0.0043 fold-change vs cycle 0; for CGTCCA it is 0.381 ± 0.0253 fold-change vs cycle 0.
For TATCCA, the binding signal stood at 1.44 ± 0.0638 fold-change vs cycle 0.
On the same count and under the same terms, the figure for CCAGTC is 0.533 ± 0.0426 fold-change vs cycle 0.
On the same count and under the same terms, the figure for AGTACA is 1.43 ± 0.0834 fold-change vs cycle 0; for CTACAG it is 0.894 ± 0.0405 fold-change vs cycle 0; for CCGTCA it is 0.431 ± 0.0281 fold-change vs cycle 0.
Still for that read-out and setting: the figure for AGCGAT is 0.644 ± 0.0243 fold-change vs cycle 0; for AAAAAA it is 1.98 ± 0.146 fold-change vs cycle 0.
As to ACTTGC, the binding signal stood at 0.723 ± 0.0488 fold-change vs cycle 0.
The same measure, in the same setting: the figure for GACACA is 0.754 ± 0.0153 fold-change vs cycle 0; for GATCCC it is 0.62 ± 0.0104 fold-change vs cycle 0.
The same measure, in the same setting: the figure for ATTGGG is 0.818 ± 0.0162 fold-change vs cycle 0; for ACCTCT it is 0.978 ± 0.0308 fold-change vs cycle 0; for CGGTCA it is 0.405 ± 0.0336 fold-change vs cycle 0.
The same measure, in the same setting: the figure for GGGTTA is 0.939 ± 0.0501 fold-change vs cycle 0; for ACGGTC it is 0.432 ± 0.0371 fold-change vs cycle 0.
For the sequence GCTAGA, the binding signal was found to be 0.746 ± 0.0225 fold-change vs cycle 0.
In the case of AAAAGC, the binding signal was found to be 0.899 ± 0.0164 fold-change vs cycle 0.
On the same count and under the same terms, the figure for ACCTCA is 0.976 ± 0.0441 fold-change vs cycle 0; for ATCGAT it is 1.21 ± 0.0415 fold-change vs cycle 0.
Still for that read-out and setting: the figure for GAATAC is 1.41 ± 0.0467 fold-change vs cycle 0; for ATTCCC it is 0.943 ± 0.055 fold-change vs cycle 0; for AAAGCC it is 0.543 ± 0.0413 fold-change vs cycle 0.
With GCCTAC, the binding signal was 0.368 ± 0.00435 fold-change vs cycle 0.
The same measure, in the same setting: the figure for CCTCAA is 0.864 ± 0.0329 fold-change vs cycle 0; for AGTATG it is 1.49 ± 0.072 fold-change vs cycle 0.
Still for that read-out and setting: the figure for CTCCAG is 0.584 ± 0.0424 fold-change vs cycle 0; for CTATAA it is 1.95 ± 0.0822 fold-change vs cycle 0; for AACGTG it is 0.827 ± 0.0416 fold-change vs cycle 0.
For CTTGTA, the binding signal is 1.44 ± 0.0511 fold-change vs cycle 0.
For the sequence TATATA, the binding signal is 2.55 ± 0.233 fold-change vs cycle 0.
Take CAACCG: the binding signal is 0.389 ± 0.015 fold-change vs cycle 0.
The same measure, in the same setting: the figure for AGCGAA is 0.566 ± 0.0332 fold-change vs cycle 0.

For a further test, the target named is T3, SALL4 ZFC4 G921D (HT-SELEX) (Mus musculus, UniProt Q8BX22 870-940, G921D).
T3 sequence: T1 sequence with G52D
Nature of the test: HT-SELEX; high values mean tight binding. The note with it: protein: recombinant; vector His6-GST; dsDNA, one strand shown. The gist of the method:
as §1
AAACTT: the binding signal worked out at 1.68 ± 0.174 fold-change vs cycle 0.
On the same count and under the same terms, the figure for ATTTAG is 1.64 ± 0.15 fold-change vs cycle 0; for CCACGA it is 0.515 ± 0.0508 fold-change vs cycle 0.
As for GAGTAC, the binding signal turned out to be 1.04 ± 0.0172 fold-change vs cycle 0.
Still for that read-out and setting: the figure for CCTGAC is 0.654 ± 0.0358 fold-change vs cycle 0.
Still for that read-out and setting: the figure for AAATTT is 1.93 ± 0.166 fold-change vs cycle 0; for AATTCG it is 1.07 ± 0.0346 fold-change vs cycle 0; for CGTCCA it is 0.504 ± 0.0811 fold-change vs cycle 0.
On the same count and under the same terms, the figure for TATCCA is 1.34 ± 0.0962 fold-change vs cycle 0; for CCAGTC it is 0.62 ± 0.0337 fold-change vs cycle 0; for AGTACA it is 1.35 ± 0.0882 fold-change vs cycle 0.
Take CTACAG: the binding signal was found to be 0.94 ± 0.015 fold-change vs cycle 0.
The same measure, in the same setting: the figure for CCGTCA is 0.531 ± 0.0693 fold-change vs cycle 0; for AGCGAT it is 0.766 ± 0.0387 fold-change vs cycle 0.
On the same count and under the same terms, the figure for AAAAAA is 1.76 ± 0.185 fold-change vs cycle 0.
Same read-out and setting: the figure for ACTTGC is 0.815 ± 0.0179 fold-change vs cycle 0; for GACACA it is 0.837 ± 0.0392 fold-change vs cycle 0.
Regarding GATCCC, the binding signal was 0.711 ± 0.017 fold-change vs cycle 0.
For the sequence ATTGGG, the binding signal was determined as 0.856 ± 0.0353 fold-change vs cycle 0.
The same measure, in the same setting: the figure for ACCTCT is 1.02 ± 0.0211 fold-change vs cycle 0.
Still for that read-out and setting: the figure for CGGTCA is 0.52 ± 0.0692 fold-change vs cycle 0; for GGGTTA it is 0.958 ± 0.0312 fold-change vs cycle 0.
Same read-out and setting: the figure for ACGGTC is 0.553 ± 0.067 fold-change vs cycle 0; for GCTAGA it is 0.8072 ± 0.00258 fold-change vs cycle 0; for AAAAGC it is 0.953 ± 0.0234 fold-change vs cycle 0.
As for ACCTCA, the binding signal was determined as 1.04 ± 0.0599 fold-change vs cycle 0.
Same read-out and setting: the figure for ATCGAT is 1.3 ± 0.0771 fold-change vs cycle 0; for GAATAC it is 1.34 ± 0.07 fold-change vs cycle 0.
On the same count and under the same terms, the figure for ATTCCC is 0.984 ± 0.0201 fold-change vs cycle 0; for AAAGCC it is 0.65 ± 0.0602 fold-change vs cycle 0.
On the same count and under the same terms, the figure for GCCTAC is 0.499 ± 0.0602 fold-change vs cycle 0; for CCTCAA it is 0.951 ± 0.0279 fold-change vs cycle 0; for AGTATG it is 1.38 ± 0.0928 fold-change vs cycle 0.
In the case of CTCCAG, the binding signal turned out to be 0.667 ± 0.0339 fold-change vs cycle 0.
As to CTATAA, the binding signal was 1.74 ± 0.119 fold-change vs cycle 0.
Same read-out and setting: the figure for AACGTG is 0.87 ± 0.0436 fold-change vs cycle 0.
Same read-out and setting: the figure for CTTGTA is 1.33 ± 0.0845 fold-change vs cycle 0; for TATATA it is 2.17 ± 0.291 fold-change vs cycle 0; for CAACCG it is 0.509 ± 0.0746 fold-change vs cycle 0.
Turning to AGCGAA, the binding signal was 0.686 ± 0.0519 fold-change vs cycle 0.
